The target in experiment [1] is T1, Mitogen-activated protein kinase 12 (Homo sapiens) (UniProt P53778).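 Further: values are averaged p38gamma kinase inhibition readings, compounds tested at 1 µM.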
T1 sequence (whole entry): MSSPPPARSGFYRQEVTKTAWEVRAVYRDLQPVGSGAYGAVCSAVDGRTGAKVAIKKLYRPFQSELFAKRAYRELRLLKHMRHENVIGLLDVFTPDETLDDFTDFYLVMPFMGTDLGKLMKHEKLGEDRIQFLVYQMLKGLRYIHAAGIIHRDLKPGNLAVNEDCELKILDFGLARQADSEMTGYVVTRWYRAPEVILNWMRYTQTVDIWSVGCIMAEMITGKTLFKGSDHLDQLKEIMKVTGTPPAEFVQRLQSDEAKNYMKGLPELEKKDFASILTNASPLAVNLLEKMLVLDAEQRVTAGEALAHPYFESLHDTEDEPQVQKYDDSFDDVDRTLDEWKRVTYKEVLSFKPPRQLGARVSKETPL
The following applies: at 1 µM.

Experiment [2] concerns the target SRSF protein kinase 1 (Homo sapiens) (UniProt Q96SB4). As to conditions: at 0.1 µM.
Experiment [3] has the same target. As to conditions: at 1 µM.
Experiment [4] addresses Phosphatidylinositol 4,5-bisphosphate 3-kinase catalytic subunit alpha isoform (Homo sapiens) (UniProt P42336). As to conditions: at 0.1 µM.
For experiment [5] the target is unchanged. The following applies: at 1 µM.
The target in experiment [6] is T2, Phosphatidylinositol 4,5-bisphosphate 3-kinase catalytic subunit delta isoform (Homo sapiens) (UniProt O00329).
T2 sequence (whole entry): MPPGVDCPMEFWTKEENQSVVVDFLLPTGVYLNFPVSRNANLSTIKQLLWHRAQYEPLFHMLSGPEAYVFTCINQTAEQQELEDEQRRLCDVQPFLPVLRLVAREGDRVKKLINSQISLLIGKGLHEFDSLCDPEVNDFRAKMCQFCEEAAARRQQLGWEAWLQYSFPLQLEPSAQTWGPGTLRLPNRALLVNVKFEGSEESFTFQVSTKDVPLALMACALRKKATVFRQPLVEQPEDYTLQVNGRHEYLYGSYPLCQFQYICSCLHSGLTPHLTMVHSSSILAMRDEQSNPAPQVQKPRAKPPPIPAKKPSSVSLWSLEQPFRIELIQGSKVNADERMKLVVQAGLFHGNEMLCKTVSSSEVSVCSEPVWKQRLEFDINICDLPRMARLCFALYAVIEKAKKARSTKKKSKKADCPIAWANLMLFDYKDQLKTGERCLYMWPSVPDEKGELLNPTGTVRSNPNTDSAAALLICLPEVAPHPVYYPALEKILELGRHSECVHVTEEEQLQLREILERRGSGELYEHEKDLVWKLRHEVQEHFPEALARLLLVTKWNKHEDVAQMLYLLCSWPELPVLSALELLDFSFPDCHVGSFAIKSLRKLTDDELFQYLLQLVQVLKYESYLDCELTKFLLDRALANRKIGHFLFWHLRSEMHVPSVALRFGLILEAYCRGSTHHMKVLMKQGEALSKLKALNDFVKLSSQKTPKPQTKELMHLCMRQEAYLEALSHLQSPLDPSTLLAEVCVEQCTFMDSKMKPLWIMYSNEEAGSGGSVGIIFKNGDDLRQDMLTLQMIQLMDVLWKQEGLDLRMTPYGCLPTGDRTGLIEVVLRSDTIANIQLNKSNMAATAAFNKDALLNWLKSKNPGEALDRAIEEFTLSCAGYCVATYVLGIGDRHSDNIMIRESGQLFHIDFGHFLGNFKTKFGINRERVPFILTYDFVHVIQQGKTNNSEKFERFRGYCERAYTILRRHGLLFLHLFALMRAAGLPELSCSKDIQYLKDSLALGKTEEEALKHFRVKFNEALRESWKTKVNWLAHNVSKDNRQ
As to conditions: at 0.1 µM.

Experiment [7] has as its target T2, Phosphatidylinositol 4,5-bisphosphate 3-kinase catalytic subunit delta isoform (Homo sapiens). The following applies: at 1 µM.
For experiment [8], the target named is Phosphatidylinositol 4-kinase beta (Homo sapiens) (UniProt Q9UBF8). As to conditions: at 0.1 µM.
The target is the same in experiment [9]. As to conditions: at 1 µM.
In experiment [10] the target is Sphingosine kinase 1 (Homo sapiens) (UniProt Q9NYA1). As to conditions: at 0.1 µM.
Experiment [11] has the same target. As to conditions: at 1 µM.
Experiment [12] has as its target T3, Sphingosine kinase 2 (Homo sapiens) (UniProt Q9NRA0).
T3 sequence (whole entry): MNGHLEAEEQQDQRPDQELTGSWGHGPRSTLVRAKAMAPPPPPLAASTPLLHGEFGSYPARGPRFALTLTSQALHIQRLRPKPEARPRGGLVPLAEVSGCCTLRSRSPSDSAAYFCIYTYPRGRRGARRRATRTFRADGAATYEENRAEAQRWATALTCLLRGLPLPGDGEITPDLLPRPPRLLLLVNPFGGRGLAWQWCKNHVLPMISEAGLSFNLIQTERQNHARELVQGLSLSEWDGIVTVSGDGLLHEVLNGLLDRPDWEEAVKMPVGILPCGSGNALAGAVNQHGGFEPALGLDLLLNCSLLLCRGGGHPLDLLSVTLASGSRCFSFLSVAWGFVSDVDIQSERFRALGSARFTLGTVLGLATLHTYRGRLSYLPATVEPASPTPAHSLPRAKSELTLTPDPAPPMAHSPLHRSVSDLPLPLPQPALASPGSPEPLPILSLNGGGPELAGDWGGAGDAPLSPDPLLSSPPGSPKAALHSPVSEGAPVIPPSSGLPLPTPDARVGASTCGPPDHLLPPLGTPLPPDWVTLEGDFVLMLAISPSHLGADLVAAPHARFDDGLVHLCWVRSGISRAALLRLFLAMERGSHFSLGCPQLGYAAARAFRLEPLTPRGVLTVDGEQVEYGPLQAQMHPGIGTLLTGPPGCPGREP
The following applies: at 0.1 µM.

Experiment [13] has as its target T3, Sphingosine kinase 2 (Homo sapiens). As to conditions: at 1 µM.
In experiment [14] the target is Casein kinase II subunit alpha (Homo sapiens) (UniProt P68400). As to conditions: at 0.1 µM.
Experiment [15] shares this target. The following applies: at 1 µM.
In experiment [16] the target is T4, Inhibitor of nuclear factor kappa-B kinase subunit alpha (Homo sapiens) (UniProt O15111).
T4 sequence (whole entry): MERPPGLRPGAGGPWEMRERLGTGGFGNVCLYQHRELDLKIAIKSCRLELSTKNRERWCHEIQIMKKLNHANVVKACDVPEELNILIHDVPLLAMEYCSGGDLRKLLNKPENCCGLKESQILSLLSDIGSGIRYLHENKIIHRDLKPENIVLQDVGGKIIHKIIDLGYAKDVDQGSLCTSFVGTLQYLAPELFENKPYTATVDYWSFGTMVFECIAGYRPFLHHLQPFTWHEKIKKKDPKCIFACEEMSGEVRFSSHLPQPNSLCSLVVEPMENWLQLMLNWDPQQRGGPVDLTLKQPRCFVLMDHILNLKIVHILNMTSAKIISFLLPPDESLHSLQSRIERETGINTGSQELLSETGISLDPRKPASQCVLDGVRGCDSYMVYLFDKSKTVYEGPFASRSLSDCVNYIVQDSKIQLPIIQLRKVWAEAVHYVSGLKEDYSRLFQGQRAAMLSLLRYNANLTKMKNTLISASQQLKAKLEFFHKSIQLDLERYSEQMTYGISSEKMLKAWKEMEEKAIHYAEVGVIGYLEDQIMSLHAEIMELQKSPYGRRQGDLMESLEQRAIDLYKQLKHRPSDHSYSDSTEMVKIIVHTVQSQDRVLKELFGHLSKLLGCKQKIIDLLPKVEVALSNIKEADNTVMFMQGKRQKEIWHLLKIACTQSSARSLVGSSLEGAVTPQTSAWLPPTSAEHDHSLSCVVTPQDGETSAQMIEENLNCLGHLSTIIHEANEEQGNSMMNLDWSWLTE
As to conditions: at 0.1 µM.

Experiment [17] addresses T4, Inhibitor of nuclear factor kappa-B kinase subunit alpha (Homo sapiens). The following applies: at 1 µM.
Experiment [18] has as its target T5, Inhibitor of nuclear factor kappa-B kinase subunit beta (Homo sapiens) (UniProt O14920).
T5 sequence (whole entry): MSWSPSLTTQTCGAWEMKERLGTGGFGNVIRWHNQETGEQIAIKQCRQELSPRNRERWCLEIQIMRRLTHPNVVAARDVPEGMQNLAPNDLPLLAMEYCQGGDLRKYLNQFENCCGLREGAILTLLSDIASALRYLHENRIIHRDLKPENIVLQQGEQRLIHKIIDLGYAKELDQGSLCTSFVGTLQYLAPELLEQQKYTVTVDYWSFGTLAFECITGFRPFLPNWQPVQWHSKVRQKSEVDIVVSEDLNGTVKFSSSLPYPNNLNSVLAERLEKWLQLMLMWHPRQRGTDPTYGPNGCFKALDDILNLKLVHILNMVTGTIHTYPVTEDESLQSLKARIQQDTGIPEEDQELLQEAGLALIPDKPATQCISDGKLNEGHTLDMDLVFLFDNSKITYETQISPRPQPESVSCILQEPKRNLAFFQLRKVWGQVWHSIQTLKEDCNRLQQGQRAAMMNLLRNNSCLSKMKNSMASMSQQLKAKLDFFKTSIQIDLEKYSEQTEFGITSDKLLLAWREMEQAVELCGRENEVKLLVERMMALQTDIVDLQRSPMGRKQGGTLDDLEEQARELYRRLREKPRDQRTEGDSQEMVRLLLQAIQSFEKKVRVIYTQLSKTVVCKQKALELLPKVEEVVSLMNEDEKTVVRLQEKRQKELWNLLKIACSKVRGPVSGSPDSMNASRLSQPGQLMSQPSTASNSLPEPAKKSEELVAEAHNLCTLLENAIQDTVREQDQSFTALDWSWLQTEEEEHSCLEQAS
As to conditions: at 0.1 µM.

Experiment [19] deals with T5, Inhibitor of nuclear factor kappa-B kinase subunit beta (Homo sapiens). As to conditions: at 1 µM.
Experiment [20] concerns the target T6, Inhibitor of nuclear factor kappa-B kinase subunit epsilon (Homo sapiens) (UniProt Q14164).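 Further: mean inhibition of IKKε reported, from the GSK PKIS dataset.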
T6 sequence (whole entry): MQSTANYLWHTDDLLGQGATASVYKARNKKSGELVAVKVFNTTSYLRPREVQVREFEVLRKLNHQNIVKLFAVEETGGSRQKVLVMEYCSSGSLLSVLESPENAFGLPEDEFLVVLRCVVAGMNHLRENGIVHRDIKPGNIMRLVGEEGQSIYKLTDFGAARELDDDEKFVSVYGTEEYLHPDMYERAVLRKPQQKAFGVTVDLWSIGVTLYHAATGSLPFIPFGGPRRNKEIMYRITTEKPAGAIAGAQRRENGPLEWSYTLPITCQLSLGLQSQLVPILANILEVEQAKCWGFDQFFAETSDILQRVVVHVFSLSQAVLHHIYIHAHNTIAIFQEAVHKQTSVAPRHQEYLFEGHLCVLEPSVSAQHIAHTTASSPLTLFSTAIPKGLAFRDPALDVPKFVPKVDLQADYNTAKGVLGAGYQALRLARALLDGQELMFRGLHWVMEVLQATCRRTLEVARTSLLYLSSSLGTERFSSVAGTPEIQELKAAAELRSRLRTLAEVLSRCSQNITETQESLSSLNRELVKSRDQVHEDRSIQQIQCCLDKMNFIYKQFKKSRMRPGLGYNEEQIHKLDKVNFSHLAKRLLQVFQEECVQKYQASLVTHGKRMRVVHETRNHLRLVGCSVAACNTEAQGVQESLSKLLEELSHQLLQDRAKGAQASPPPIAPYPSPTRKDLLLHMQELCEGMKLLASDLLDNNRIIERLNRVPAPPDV
As to conditions: at 0.1 µM.

The structures appear in SMILES notation.

Phosphatidylinositol 4-kinase beta (Homo sapiens), sequence (Q9UBF8 2-816 limits assumed): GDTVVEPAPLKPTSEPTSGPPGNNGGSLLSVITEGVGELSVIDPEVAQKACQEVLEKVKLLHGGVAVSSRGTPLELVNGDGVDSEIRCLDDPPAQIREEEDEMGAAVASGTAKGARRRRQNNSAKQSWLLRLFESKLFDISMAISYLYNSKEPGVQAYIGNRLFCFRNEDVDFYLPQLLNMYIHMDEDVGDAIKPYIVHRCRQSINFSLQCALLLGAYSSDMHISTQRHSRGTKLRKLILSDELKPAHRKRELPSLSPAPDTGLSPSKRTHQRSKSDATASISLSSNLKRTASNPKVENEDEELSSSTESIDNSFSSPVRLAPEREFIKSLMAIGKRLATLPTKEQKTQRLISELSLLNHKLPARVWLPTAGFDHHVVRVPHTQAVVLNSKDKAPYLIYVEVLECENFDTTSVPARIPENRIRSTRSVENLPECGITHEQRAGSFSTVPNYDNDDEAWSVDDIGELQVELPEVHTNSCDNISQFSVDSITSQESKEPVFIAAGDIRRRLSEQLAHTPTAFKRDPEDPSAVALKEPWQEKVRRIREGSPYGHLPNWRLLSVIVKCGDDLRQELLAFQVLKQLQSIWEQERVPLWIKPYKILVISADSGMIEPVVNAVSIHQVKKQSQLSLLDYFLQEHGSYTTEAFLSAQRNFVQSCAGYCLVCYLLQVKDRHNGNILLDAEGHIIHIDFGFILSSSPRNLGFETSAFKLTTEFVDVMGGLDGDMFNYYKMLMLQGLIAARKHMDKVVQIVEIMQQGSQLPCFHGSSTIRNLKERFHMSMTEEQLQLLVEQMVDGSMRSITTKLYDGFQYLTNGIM
Phosphatidylinositol 4,5-bisphosphate 3-kinase catalytic subunit alpha isoform (Homo sapiens), sequence (P42336 whole entry, canonical isoform): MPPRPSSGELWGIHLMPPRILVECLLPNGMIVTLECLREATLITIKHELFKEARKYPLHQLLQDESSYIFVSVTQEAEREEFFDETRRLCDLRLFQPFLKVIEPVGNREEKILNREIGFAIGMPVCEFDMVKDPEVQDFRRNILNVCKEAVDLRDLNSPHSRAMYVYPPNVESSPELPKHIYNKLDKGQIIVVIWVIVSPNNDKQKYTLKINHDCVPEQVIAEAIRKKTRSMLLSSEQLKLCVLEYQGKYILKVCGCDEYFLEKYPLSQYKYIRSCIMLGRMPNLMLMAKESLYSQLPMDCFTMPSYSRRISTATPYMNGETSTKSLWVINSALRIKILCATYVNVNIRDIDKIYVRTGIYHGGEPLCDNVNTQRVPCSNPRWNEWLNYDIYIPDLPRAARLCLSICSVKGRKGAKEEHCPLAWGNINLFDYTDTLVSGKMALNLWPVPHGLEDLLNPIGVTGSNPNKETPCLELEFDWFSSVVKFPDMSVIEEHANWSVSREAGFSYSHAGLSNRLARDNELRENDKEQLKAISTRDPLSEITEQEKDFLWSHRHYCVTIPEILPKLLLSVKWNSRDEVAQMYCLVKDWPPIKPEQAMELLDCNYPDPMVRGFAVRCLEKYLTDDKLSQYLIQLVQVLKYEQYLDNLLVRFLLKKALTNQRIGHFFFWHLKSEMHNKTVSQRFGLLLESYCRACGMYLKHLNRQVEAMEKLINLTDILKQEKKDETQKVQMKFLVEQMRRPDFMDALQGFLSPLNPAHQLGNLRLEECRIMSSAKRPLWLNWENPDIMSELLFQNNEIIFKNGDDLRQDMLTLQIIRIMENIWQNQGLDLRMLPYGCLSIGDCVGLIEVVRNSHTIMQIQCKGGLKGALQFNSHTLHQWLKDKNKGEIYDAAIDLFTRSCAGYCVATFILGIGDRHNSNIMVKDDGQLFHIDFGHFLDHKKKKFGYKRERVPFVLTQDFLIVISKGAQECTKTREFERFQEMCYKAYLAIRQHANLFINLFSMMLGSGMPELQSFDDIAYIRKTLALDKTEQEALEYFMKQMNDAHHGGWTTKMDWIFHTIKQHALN
Sphingosine kinase 1 (Homo sapiens), sequence (Q9NYA1 whole entry): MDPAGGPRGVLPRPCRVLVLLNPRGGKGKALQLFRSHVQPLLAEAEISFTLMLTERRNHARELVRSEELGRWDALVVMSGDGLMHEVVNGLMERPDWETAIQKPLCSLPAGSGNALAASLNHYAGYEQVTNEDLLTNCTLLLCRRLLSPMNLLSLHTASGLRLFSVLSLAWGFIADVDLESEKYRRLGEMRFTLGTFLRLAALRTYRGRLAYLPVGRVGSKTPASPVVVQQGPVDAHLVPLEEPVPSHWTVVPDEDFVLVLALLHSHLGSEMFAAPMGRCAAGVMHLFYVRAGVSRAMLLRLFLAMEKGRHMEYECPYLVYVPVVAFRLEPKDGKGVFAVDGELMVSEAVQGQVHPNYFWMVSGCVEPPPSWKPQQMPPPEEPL
Casein kinase II subunit alpha (Homo sapiens), sequence (P68400 whole entry, looked up): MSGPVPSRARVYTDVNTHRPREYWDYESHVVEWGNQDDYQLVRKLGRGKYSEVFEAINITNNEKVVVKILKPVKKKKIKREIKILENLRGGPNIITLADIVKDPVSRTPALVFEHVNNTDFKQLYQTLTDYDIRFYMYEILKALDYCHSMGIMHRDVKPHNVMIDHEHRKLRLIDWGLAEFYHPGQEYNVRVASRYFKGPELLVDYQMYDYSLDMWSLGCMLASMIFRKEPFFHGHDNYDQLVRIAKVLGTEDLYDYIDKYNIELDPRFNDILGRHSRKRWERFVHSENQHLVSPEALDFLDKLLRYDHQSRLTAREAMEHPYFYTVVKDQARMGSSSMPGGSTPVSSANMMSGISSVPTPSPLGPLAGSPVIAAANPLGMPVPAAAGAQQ
SRSF protein kinase 1 (Homo sapiens), sequence (Q96SB4 whole entry): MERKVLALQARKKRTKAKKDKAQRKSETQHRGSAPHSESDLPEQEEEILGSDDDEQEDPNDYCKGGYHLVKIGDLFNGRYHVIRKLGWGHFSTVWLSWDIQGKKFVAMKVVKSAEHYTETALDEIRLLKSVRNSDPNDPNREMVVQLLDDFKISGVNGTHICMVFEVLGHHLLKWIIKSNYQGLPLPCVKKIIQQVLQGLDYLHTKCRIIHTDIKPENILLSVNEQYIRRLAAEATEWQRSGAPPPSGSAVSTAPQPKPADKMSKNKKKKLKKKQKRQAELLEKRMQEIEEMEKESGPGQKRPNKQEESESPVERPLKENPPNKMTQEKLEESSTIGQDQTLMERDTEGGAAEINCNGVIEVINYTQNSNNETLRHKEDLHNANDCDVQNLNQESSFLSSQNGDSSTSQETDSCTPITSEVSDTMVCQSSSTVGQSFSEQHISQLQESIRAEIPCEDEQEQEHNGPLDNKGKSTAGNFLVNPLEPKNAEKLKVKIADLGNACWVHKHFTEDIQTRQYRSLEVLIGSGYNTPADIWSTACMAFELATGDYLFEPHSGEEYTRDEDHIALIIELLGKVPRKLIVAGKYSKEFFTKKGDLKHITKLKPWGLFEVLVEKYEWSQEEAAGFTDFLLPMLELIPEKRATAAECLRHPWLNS

For the molecule `NC(=O)c1sc(-n2cnc3cc(C(F)(F)F)ccc32)cc1OCc1ccccc1Br`, the inhibition (usually the relative decrease from the control value, in per cent) is 1.86% in [1]; -1.98% in experiment [2]; -4.1% in experiment [3]; 0.07% in experiment [4]; 0.07% in [5]; 0.65% in experiment [6]. Besides, the inhibition is 1.77% in experiment [7]; 0.77% in experiment [8]; -3.13% in experiment [9]; -0.24% in experiment [10]; 0.07% in [11]; -0.95% in experiment [12]. Also, the inhibition in [13] was 0%; in experiment [14], -1.01%; in experiment [15] it was 2.21%; in [16], 2.77%; in experiment [17] it was 2.85%; in experiment [18], 3.87%. The inhibition in [19] was found to be 2.52%; in experiment [20], 3.08%.

Consider `Fc1ccc(-c2ncn(C3CCNCC3)c2-c2ccnc(Oc3ccccc3)n2)cc1`, for which the inhibition in experiment [2] is -1.48%; in [3], -1.61%; in experiment [4], 1.53%; in [5] it was 0.06%; in experiment [6] it was 0.6%; in experiment [7] it was 1.12%. Besides, the inhibition in experiment [8] is 0.91%; in experiment [9], 2.57%; in experiment [10], 1.45%; in [11], -1.73%; in [12] it was 1.51%; in experiment [13], 1.09%. In addition, the inhibition in [14] is 6.73%; in [15] it was 1.68%; in experiment [16], -3.14%; in [17], 1.08%; in experiment [18], 4.13%; in experiment [19] it was 3.12%. Further, in experiment [20], the inhibition amounted to 2.6%.

On to `COc1cc2c(cc1Nc1nc(Nc3ccsc3C(N)=O)c3cc[nH]c3n1)N(C(=O)CN(C)C)CCC2`, for which the inhibition in [1] was 3.18%; in experiment [2], -1.65%; in experiment [3] it was -0.66%; in experiment [4] it was -0.16%; in experiment [5] it was -1%; in experiment [6], 0.01%. Moreover, the inhibition in experiment [7] was -0.22%; in experiment [8] it was -1.18%; in experiment [9] it was -3.17%; in [10] it was 1.85%; in experiment [11] it was 0.45%; in experiment [12], 4.92%. The inhibition in experiment [13] was -0.26%; in [14], 8.25%; in [15] it was 37.7%; in [16] it was -7.1%; in [17], -1.3%; in experiment [18], 2.95%. In addition, the inhibition in experiment [19] is -1.2%; in experiment [20], -5.2%.

For `COc1cccc(COc2cc(-n3cnc4ccccc43)sc2C(N)=O)c1`, the inhibition in experiment [1] is -0.04%; in experiment [2], -3.25%; in experiment [3] it was -2.74%; in experiment [4], 0.82%; in [5], 1.56%; in [6], 1.62%. The inhibition in [7] is 3.63%; in [8], 1.38%; in experiment [9], -0.71%; in experiment [10], 2.22%; in experiment [11], -1.55%; in experiment [12], -0.24%. In addition, the inhibition in experiment [13] is -0.85%; in experiment [14], 11.6%; in experiment [15], -0.53%; in experiment [16] it was 9.44%; in [17], 7.88%; in experiment [18], -0.21%. Besides, the inhibition is -0.64% in experiment [19] and -2.28% in experiment [20].
